FLuc counter: inhibits or activates purified firefly luciferase, miR-21 counter-screen; P08659; purified FLuc, Km substrates, luminescence inhibition; Potency, µM (series often up to 57.5 µM), for inactives: top-dose activity change, negative = inhibition, actives largely listed as inhibitors; 360,000 compounds, 6.9% hits;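 note: plate controls were vehicle for no effect and reference inhibitor for full effect; nearly all actives have a fitted effect of over 55% in size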
Target sequence (P08659 whole entry, looked up): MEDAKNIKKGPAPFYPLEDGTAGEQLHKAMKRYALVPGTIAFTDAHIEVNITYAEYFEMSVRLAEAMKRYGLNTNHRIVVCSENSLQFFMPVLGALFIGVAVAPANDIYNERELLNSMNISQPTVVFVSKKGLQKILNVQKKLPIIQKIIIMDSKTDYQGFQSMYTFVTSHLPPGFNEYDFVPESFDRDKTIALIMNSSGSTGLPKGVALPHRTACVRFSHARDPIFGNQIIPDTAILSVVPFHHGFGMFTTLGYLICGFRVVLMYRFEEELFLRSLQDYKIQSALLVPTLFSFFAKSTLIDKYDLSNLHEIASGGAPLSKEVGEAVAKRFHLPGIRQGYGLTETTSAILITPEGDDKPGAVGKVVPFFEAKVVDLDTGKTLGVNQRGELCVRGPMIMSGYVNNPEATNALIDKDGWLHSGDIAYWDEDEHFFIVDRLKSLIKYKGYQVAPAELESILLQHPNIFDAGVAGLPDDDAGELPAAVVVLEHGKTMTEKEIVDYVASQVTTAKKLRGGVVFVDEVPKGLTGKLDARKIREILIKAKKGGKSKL
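Purified P. pyralis luciferase, 10 nM final, with Km-level 10 uM D-luciferin and 10 uM ATP in 50 mM Tris acetate pH 7.5, 10 mM Mg acetate, 0.01% Tween-20, 0.05% BSA; 6-point qHTS titration about 60 µM downward; luminescence read.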
NPC1 prom act: activates the NPC1 promoter | Huh7 NPC1 promoter luciferase reporter, 24 h | Potency, µM (titrated, usually from 9.22 µM), inactives show at the top dose activation, usual class: activators | 320,000 compounds, 2.4% hits; note: % of control where 0% means no effect; nearly all actives have a fitted effect of over 60% in size
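Huh7 cells stably carrying NPC1 promoter–luciferase, plated in Opti-MEM with 10% FBS for 2 h, were exposed to compound in DMSO for 24 h at 37 °C; luciferase reagent was added for 10 min and luminescence read.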
ELG1 genotoxic: inducers of genotoxicity in HEK293T ELG1-luciferase cells. HEK293T ELG1-luciferase reporter, luminescence, 16 h. Potency, µM (doses to about 46 µM), for the others: at the highest dose activity change, positive = activation, actives largely listed as activators. 330,000 compounds, 1.3% hits; note: % of control where 0% means no effect; nearly all actives have a fitted effect of over 60% in size
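HEK293T cells expressing luciferase-tagged ELG1 were treated with compound or DMSO for 16 hr at 37°C. Luciferase activity was then read after 30 min with ONE-Glo at room temperature; rising signal flags genetic stress.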
Rab9 prom act: Rab9 promoter activation; AID 485297; 320,000 compounds, 2.8% hits; Huh7 Rab9 promoter-luciferase reporter, luminescence, 24 h; Potency, µM (series often up to 9.22 µM), inactives show at the top dose activation, negative = inhibition, hits mostly activators; note: % of control where 0% means no effect; nearly all actives have a fitted effect of over 60% in size
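Luminescence from Amplite-detected luciferase (10 minutes, ambient) reports Rab9 promoter activation. Before that, stable Rab9-luciferase Huh7 cells (1500/well, reduced-serum OP-MEM I plus 10% FBS) were exposed to compound for 24 hours at 37C.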
SMN2 splice up: increases expression of the SMN2 splice variant | HEK293 SMN2-luciferase splicing reporter, luminescence, 30-36 h | Potency, µM (doses to about 46.1 µM), for inactives: top-dose activity change, positive = activation, most hits filed as activators | 210,000 compounds, 2.8% hits | AID 1458; note: % of control where 0% means no effect; nearly all actives have a fitted effect of over 55% in size
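HEK293 cells carry an SMN2 minigene-luciferase reporter in which exon 7 inclusion puts luciferase in frame. Cells were seeded at 2000 cells/well, attached for 10-12 hours, then exposed to compounds for 30-36 hours at 37C before ONE-Glo luminescence.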
ELG1 DNA repair: blocks ELG1-dependent DNA repair in HEK293T cells | Potency, µM (series often up to 46.1 µM), for inactives: at the top dose activity change, negative = inhibition, most hits filed as inhibitors | 330,000 compounds, 2.3% hits | AID 504467 | HEK293T ELG1-luciferase reporter, luminescence, 16 h; DNA damage induced by 5-fluorouridine; note: % is set by controls: 0 for no effect and ±100 for the full control effect; nearly all actives have a fitted effect of over 55% in size
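Reporter activity after DNA damage by 5-fluorouridine is monitored. Compound-treated cells incubate 16 hr at 37 °C, then ONE-Glo is added for 30 min before luminescence reading.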
Numbers without * were called inactive; ? = inconclusive; / = no result given. Compounds with a hit are over-represented: about 9.3% of the library has one in this group of screens. Calls come from the whole dose curve; as a rule, active = well fitted curve in the direction sought with a large enough effect; inconclusive = small, poorly fitted or top-dose-only effect, or another doubt; inactive = no such curve, though single readings can be large; an effect the other way counts as inactive or inconclusive. Potency is the fitted concentration of half-maximal effect.

SMILES	FLuc counter	NPC1 prom act	ELG1 genotoxic	Rab9 prom act	SMN2 splice up	ELG1 DNA repair
COc1ccccc1N=Cc1c(C)c(C#N)c2[nH]c3ccccc3n2c1=O	-10%	1%	9%	-3%	/	5%
COc1cc(/C=C/C(=O)OCC(=O)Nc2cc(S(=O)(=O)N3CCOCC3)ccc2Cl)cc(OC)c1OC	/	/	-1%	/	/	18µM*
CC(Sc1ncnc2c1cnn2-c1ccccc1)C(=O)NCC1CCCO1 (configuration not stated)	?	-5%	2%	-4%	/	8%
CCN(c1cccc(C)c1)S(=O)(=O)c1ccc2[nH]cc(C(=O)NCCCOC)c(=O)c2c1	-14%	/	/	/	/	/
CCC(=O)Nc1cc(C(=O)OCC(=O)c2ccccc2)ccc1C	12µM*	?	?	?	/	?
COC(=O)COc1ccc2c(c1)O/C(=C\c1ccco1)C2=O	3.4µM*	1%	0%	13%	/	8%
CCC(=O)N1CCc2cc(S(=O)(=O)CCC(=O)N3CCCC(C)C3)ccc21 (configuration not stated)	0%	0%	3%	-1%	/	11%
CCOC(=O)c1cnc2cc(C(F)(F)F)ccc2c1N1CCN(c2ccc(F)cc2)CC1	-3%	/	/	/	3%	/
CCc1ccc(Nc2oc(C)cc(=O)c2C(C)=O)cc1	19µM*	23%	15%	16%	-10%	?
COc1ccccc1/C=C/C(=O)Nc1cccc(C(C)=O)c1	11µM*	20%	1%	27%	13%	-5%
COc1ccc(NC(=O)Nc2ccccc2C(N)=O)cc1OC	19µM*	/	/	/	-8%	/
CC1CCN(S(=O)(=O)c2ccc3c(c2)N(CC(=O)NC(C)C)C(=O)CO3)CC1	1%	/	/	/	/	/
COC(=O)[C@H](C)NC(=O)NCc1ccccc1	0%	4%	-1%	-9%	/	-6%
CC(C)(C)C(=O)Nc1nnc(SCC(=O)Nc2ccc3c(c2)OCO3)s1	4%	-3%	0%	-6%	-9%	-17%
CCN1C(=O)C2(C(C#N)=C(N)Oc3n[nH]c(-c4ccc(Cl)cc4)c32)c2ccccc21 (configuration not stated)	-1%	-2%	-1%	-9%	10%	0%
Cc1ccc(-c2nc3ccccc3s2)cc1NC(=O)c1cc(-n2cnnc2)ccc1Cl	1.5µM*	-29%	?	5%	4%	?
Nn1c(SCc2c(F)cccc2F)nnc1-c1ccccn1	13µM*	2µM*	16µM*	3.2µM*	/	?
COCC(C)Nc1ncnc2c1cnn2-c1ccc(Cl)cc1 (configuration not stated)	2.4µM*	0.71µM*	/	0.5µM*	/	/
O=C(CCc1ccccc1)Nc1ccccc1F	12µM*	?	?	2.8µM*	16µM*	?
COc1ccccc1Nc1nnc(SCC(=O)N2CCCC2)s1	?	28%	?	27%	18%	?
Cc1sc2c(c1C)C(=O)NC(c1cccc(O)c1)N2 (configuration not stated)	15µM*	0%	3%	8%	?	?
O=C(Cc1c(F)cccc1Cl)Nc1nccs1	-2%	-1%	-9%	0%	/	0%
O=C(NCC1CCCO1)c1cc2ccccc2oc1=O (configuration not stated)	?	13%	?	?	/	?
COc1ccc(C)cc1NC(=O)C(c1ccccc1)N1CCN(CC(=O)NC2CC2)CC1 (configuration not stated)	-1%	0%	0%	-3%	/	-25%
COc1ccc(NC(=O)c2ccc3nc(-c4ccccc4)c(-c4ccccc4)nc3c2)c(OC)c1	6%	2%	13%	-2%	-11%	-9%
O=C(Nc1ccccc1C(=O)NCc1ccco1)c1ccccc1	0%	1%	-1%	-4%	-6%	-16%
CCn1c(SCC(=O)Nc2ccccc2)nc2c([nH]c3ccccc32)c1=O	-1%	/	/	/	/	/
O=C(COc1ccc2c(c1)OCO2)Nc1ccccc1F	6µM*	?	?	?	6%	?
C=CCOC(=O)C(C#N)c1nc2ccccc2nc1N1CCN(Cc2ccc3c(c2)OCO3)CC1 (configuration not stated)	0%	0%	-7%	-4%	?	16µM*
